Laboratory results reported in PubChem BioAssay AID1159580 (chemical genetic matrix, 2015).
“And” between values parts separate entries of the source, which are not always exact repeats. Equal entries are not always repeated. Among all 5,500 compounds or so, about 2,000 (36%) were called active. Not shown: some 18% with an inconclusive outcome. No stated cut-off is given here; in the data, active means normalized growth mostly below about 0.91 (no sharp cut-off); inconclusive means no clear call, values can overlap the other calls; inactive means mostly above about 0.92. This is one part of the list.

Experiment: chemical genetic growth profiling, strain panel (AID 1159580);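 further: tested at 20 µM; growth read once vehicle control cultures reached saturation at 30 °C; 1 = growth at the plate median or of vehicle wells; lower values mean less growth of the strain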
Conditions: S. cerevisiae deletion strains, growth OD

Measured: normalized growth

C=C(C)C1Cc2c(ccc3c(=O)c4c(oc23)COc2cc(OC)c(OC)cc2-4)O1 (stereo unspecified)
inactive: locus YAL021C, strain ccr4, active compounds read low 1.01 | locus YAL026C, strain drs2, active compounds read low 0.999 | locus YAL030W, strain snc1, active compounds read low 0.987 | locus YBL061C, strain skt5, active compounds read low 0.999 | locus YBR009C, strain hhf1, active compounds read low 1 | locus YBR021W, strain FUR4, active compounds read low 1.05 | locus YBR023C, strain chs3, active compounds read low 0.998 | locus YBR171W, strain sec66, active compounds read low 0.99 | locus YBR229C, strain ROT2, active compounds read low 1 | locus YBR231C, strain swc5, active compounds read low 1.01 | locus YBR279W, strain paf1, active compounds read low 1 | locus YCL011C, strain gbp2, active compounds read low 0.989 | locus YCL016C, strain dcc1, active compounds read low 0.995 | locus YCL029C, strain bik1, active compounds read low 1 | locus YCL061C, strain MRC1, active compounds read low 0.996 | locus YCL069W, strain vba3, active compounds read low 0.999 | locus YCR088W, strain abp1, active compounds read low 0.996 | locus YDL005C, strain med2, active compounds read low 0.997 | locus YDL035C, strain GPR1, active compounds read low 1.04 | locus YDL040C, strain nat1, active compounds read low 0.991 | locus YDL074C, strain BRE1, active compounds read low 1.04 | locus YDL101C, strain DUN1, active compounds read low 0.994 | locus YDL134C, strain PPH21, active compounds read low 1.01 | locus YDL185W, strain tfp1, active compounds read low 0.956 | locus YDL192W, strain arf1, active compounds read low 1.03 | locus YDR001C, strain nth1, active compounds read low 1 | locus YDR069C, strain doa4, active compounds read low 1 | locus YDR101C, strain arx1, active compounds read low 1.04 | locus YDR137W, strain rgp1, active compounds read low 0.926 | locus YDR150W, strain NUM1, active compounds read low 0.989 | locus YDR159W, strain sac3, active compounds read low 1.01 | locus YDR162C, strain NBP2, active compounds read low 1.04 | locus YDR195W, strain ref2 0.998 | locus YDR297W, strain sur2, active compounds read low 0.995 | locus YDR318W, strain mcm21, active compounds read low 1.01 | locus YDR334W, strain swr1, active compounds read low 0.982 | locus YDR335W, strain msn5, active compounds read low 1 | locus YDR388W, active compounds read low 0.997 | locus YDR392W, strain spt3, active compounds read low 0.982 | locus YDR502C, strain sam2, active compounds read low 1.01 | locus YEL003W, strain gim4, active compounds read low 0.991 | locus YEL037C, strain rad23, active compounds read low 0.997 | locus YEL061C, strain CIN8 (second series), active compounds read low 1 | locus YEL061C, strain CIN8, active compounds read low 1 | locus YER015W, strain faa2, active compounds read low 1 | locus YER016W, strain bim1, active compounds read low 0.994 | locus YER110C, active compounds read low 1 | locus YER111C, strain swi4, active compounds read low 1.01 | locus YER155C, strain BEM2 (second series), active compounds read low 1.01 | locus YER155C, strain BEM2, active compounds read low 0.99 | locus YER167W, strain BCK2, active compounds read low 0.988 | locus YFR010W, strain ubp6, active compounds read low 0.988 | locus YGL078C, strain dbp3, active compounds read low 0.987 | locus YGL086W, strain mad1, active compounds read low 0.995 | locus YGL167C, strain pmr1, active compounds read low 1.01 | locus YGL173C, strain kem1, active compounds read low 0.996 | locus YGL227W, strain vid30, active compounds read low 1.01 | locus YGL240W, strain doc1, active compounds read low 1.01 | locus YGL248W, strain PDE1, active compounds read low 0.999 | locus YGL253W, strain hxk2, active compounds read low 1 | locus YGR135W, strain pre9, active compounds read low 0.983 | locus YGR229C, strain SMI1, active compounds read low 0.988 | locus YGR252W, strain gcn5, active compounds read low 1.06 | locus YHR013C, strain ard1, active compounds read low 1.01 | locus YHR027C, strain rpn1, active compounds read low 0.99 | locus YHR030C, strain SLT2, active compounds read low 0.973 and 1.01 | locus YHR079C, strain IRE1 (second series), active compounds read low 1 | locus YHR079C, strain IRE1, active compounds read low 1.06 | locus YHR094C, strain hxt1, active compounds read low 0.979 | locus YHR129C, strain ARP1, active compounds read low 1.01 | locus YHR142W, strain chs7, active compounds read low 1.01 | locus YHR200W, strain rpn10, active compounds read low 1.01 | locus YIL066C, strain RNR3, active compounds read low 1 | locus YIL073C, strain SPO22, active compounds read low 0.927 | locus YIL125W, strain kgd1, active compounds read low 0.998 | locus YIR030C, strain dcg1, active compounds read low 0.999 | locus YJL092W, strain hpr5, active compounds read low 0.993 | locus YJL095W, strain BCK1 (second series), active compounds read low 0.998 | locus YJL095W, strain BCK1, active compounds read low 1.03 and 1.01 | locus YJL115W, strain asf1, active compounds read low 0.974 | locus YJL129C, strain trk1, active compounds read low 0.993 | locus YJL134W, strain LCB3, active compounds read low 0.998 | locus YJL154C, strain vps35, active compounds read low 0.99 | locus YJL164C, strain tpk1, active compounds read low 1 | locus YJL166W, strain qcr8, active compounds read low 1.01 | locus YJL168C, strain set2, active compounds read low 0.998 | locus YJL187C, strain SWE1 (second series), active compounds read low 0.995 | locus YJL187C, strain SWE1, active compounds read low 1.01 | locus YJR043C, strain POL32, active compounds read low 1.04 | locus YJR066W, strain TOR1, active compounds read low 0.986 | locus YKL009W, strain mrt4, active compounds read low 1 | locus YKL068W, active compounds read low 0.982 | locus YKL085W, strain MDH1 (second series), active compounds read low 0.997 | locus YKL085W, strain MDH1, active compounds read low 0.997 | locus YKL160W, strain elf1, active compounds read low 1.01 | locus YKL190W, strain CNB1, active compounds read low 0.992 | locus YKR001C, strain vps1, active compounds read low 1.03 | locus YKR026C, strain gcn3, active compounds read low 0.999 | locus YKR091W, strain srl3, active compounds read low 0.999 | locus YLL001W, strain dnm1, active compounds read low 0.995 | locus YLL026W, active compounds read low 0.993 | locus YLL041C, strain sdh2, active compounds read low 0.978 | locus YLR027C, strain aat2, active compounds read low 0.986 | locus YLR039C, strain RIC1, active compounds read low 0.99 | locus YLR058C, strain SHM2, active compounds read low 1.02 | locus YLR102C, strain apc9, active compounds read low 0.993 | locus YLR113W, strain HOG1, active compounds read low 0.992 | locus YLR221C, strain rsa3, active compounds read low 1 | locus YLR258W, strain gsy2, active compounds read low 0.991 | locus YLR262C, strain YPT6 (second series), active compounds read low 1 | locus YLR262C, strain YPT6, active compounds read low 0.969 | locus YLR268W, strain sec22, active compounds read low 1.04 | locus YLR320W, strain mms22, active compounds read low 1.02 | locus YLR330W, strain CHS5, active compounds read low 1 | locus YLR342W, strain FKS1 (second series), active compounds read low 1.06 | locus YLR342W, strain FKS1, active compounds read low 1 | locus YLR357W, strain rsc2, active compounds read low 1.02 | locus YLR370C, strain arc18, active compounds read low 1.01 | locus YLR371W, strain rom2, active compounds read low 0.98 | locus YLR384C, strain iki3, active compounds read low 1 | locus YLR418C, strain cdc73, active compounds read low 1.05 | locus YML016C, strain PPZ1, active compounds read low 0.999 | locus YML032C, strain rad52, active compounds read low 1.01 | locus YML120C, strain ndi1, active compounds read low 1.01 | locus YML124C, strain tub3, active compounds read low 0.992 | locus YMR058W, strain fet3, active compounds read low 1 | locus YMR078C, strain ctf18, active compounds read low 0.998 | locus YMR125W, strain sto1, active compounds read low 0.998 | locus YMR129W, active compounds read low 0.996 | locus YMR205C, strain PFK2, active compounds read low 1.02 | locus YMR223W, strain ubp8, active compounds read low 1.01 | locus YMR231W, strain pep5, active compounds read low 0.996 | locus YMR307W, strain GAS1, active compounds read low 1.18 | locus YNL067W, strain RPL9B, active compounds read low 0.984 | locus YNL071W, strain lat1, active compounds read low 0.981 | locus YNL153C, strain GIM3, active compounds read low 0.991 | locus YNL183C, strain NPR1, active compounds read low 0.988 | locus YNL209W, strain ssb2, active compounds read low 0.999 | locus YNL233W, strain BNI4, active compounds read low 1.03 | locus YNL248C, strain rpa49, active compounds read low 0.991 | locus YNL250W, strain rad50, active compounds read low 0.962 | locus YNL271C, strain bni1, active compounds read low 0.99 | locus YNL298W, strain CLA4, active compounds read low 1 | locus YNL307C, strain MCK1, active compounds read low 0.993 | locus YNL322C, strain KRE1 (second series), active compounds read low 1 | locus YNL322C, strain KRE1, active compounds read low 0.999 | locus YNR049C, strain mso1, active compounds read low 1 | locus YNR052C, strain pop2, active compounds read low 0.991 | locus YOL012C, strain htz1 1.59 | locus YOL147C, strain pex11, active compounds read low 0.992 | locus YOR001W, strain rrp6, active compounds read low 0.99 | locus YOR061W, strain CKA2, active compounds read low 1 | locus YOR069W, strain VPS5, active compounds read low 0.996 | locus YOR070C, strain gyp1, active compounds read low 0.99 | locus YOR080W, strain dia2, active compounds read low 1 | locus YOR083W, strain WHI5, active compounds read low 1.01 | locus YOR106W, strain vam3, active compounds read low 1.02 | locus YOR136W, strain idh2, active compounds read low 1 | locus YOR144C, strain elg1, active compounds read low 0.999 | locus YOR184W, strain ser1, active compounds read low 1.07 | locus YOR231W, strain MKK1, active compounds read low 1.03 | locus YOR265W, strain rbl2, active compounds read low 0.993 | locus YOR270C, strain vph1, active compounds read low 1 | locus YOR290C, strain snf2, active compounds read low 0.998 | locus YOR316C, strain cot1, active compounds read low 0.982 | locus YPL051W, strain arl3, active compounds read low 1.01 | locus YPL078C, strain atp4, active compounds read low 1.01 | locus YPL106C, strain sse1, active compounds read low 0.992 | locus YPL240C, strain hsp82, active compounds read low 0.976 | locus YPL241C, strain CIN2, active compounds read low 0.991 | locus YPL256C, strain CLN2, active compounds read low 1.03 | locus YPR119W, strain clb2, active compounds read low 0.988 | locus YPR141C, strain kar3, active compounds read low 0.974 | locus YPR163C, strain tif3, active compounds read low 0.974 | locus YPR167C, strain met16, active compounds read low 1.01 | strain wtn01, active compounds read low 1.03
